For 15 compounds, growth inhibition results are on record in PubChem BioAssay (NCI).

This is part of a sample that, as a whole, favours compounds with a hit. Of some 79,000 tested, about 15% had one in any assay. Unmarked numbers belong to inactive results. Activity calls are given as the source filed them. No stated cut-off is given here; in the data, active means growth inhibition above about 70%; inactive means the rest.

A short description of the experiment: NCI Yeast Anticancer Drug Screen. Data for the mec2-1 strain (AID 157). The note with it: S. cerevisiae mec2-1 strain, at 50.0 µM, active compounds read high. The method, boiled down: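 Each compound was tested on mec2-1 yeast, a strain altered in DNA damage repair or cell cycle control. Growth inhibition is reported relative to vehicle.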
For the compound `O=[N+]([O-])c1cc[n+]([O-])c2ccccc12`, the growth inhibition was 53.9%.
In the case of `COc1c[c]([Hg][O]C(C)=O)c(OC)c(NC(=O)CC(C)=O)[c]1[Hg][O]C(C)=O` it was 92.5% (active).
As for `CN(C)c1ccc(C2N(Cc3ccc(N(CCCl)CCCl)cc3)CCCN2Cc2ccc(N(CCCl)CCCl)cc2)cc1`, the growth inhibition is 5.2%.
In the case of `CC(=O)c1ccc(-[n+]2c(C)cc(-c3ccccc3)cc2C)cc1` it was -7.4%.
In the case of `[O]=[Sb]([OH])([OH])[c]1ccc(NC2OC(CO)C(O)C(O)C2O)cc1` (stereo not given) it was 5.65%.
Regarding `CCC1CN1P(=O)(Oc1ccccc1)N1CC1CC` (stereo not given), the growth inhibition is -17.2%.
The result for `CCN(CC)CC(=O)c1cc2ccccc2c2ccccc12` reads 92.2% (active); that for `O=C1CCCC1Cl` (stereo not given), 82.6% (active); that for `N#C[S-].[La+3].c1ccc(-c2ccccn2)nc1.c1ccc(-c2ccccn2)nc1.c1ccc(-c2ccccn2)nc1`, 93.8% (active).
In the case of `O=c1s[se]c2ccccc12` it was 87.1% (active).
The result for `O=C(CCl)Nc1ccc(Cl)cc1` reads 59.5%; that for `O=C1N[C@H]2[C@H](O)[C@H](O)[C@@H](O)[C@H](O)[C@@H]2c2cc3c(c(O)c21)OCO3`, 65.8%.
In the case of `O=C(Nc1n[c]([Hg][Cl])[c]([Hg][Cl])s1)OCc1ccccc1`, the growth inhibition was 99.5% (active).
For the compound `CC[C@@]1(O)C[C@H](OC2CC(N(C)C)C(O)C(C)O2)c2c(cc3c(c2O)C(=O)c2c(O)ccc(O)c2C3=O)[C@H]1C(=O)OC` (stereo not given in full), the growth inhibition is 92.1% (active).
In the case of `CCCCCc1cc(O)c(CCCC)c(O)c1`, the growth inhibition was 99% (active).
